Test results reported in PubChem BioAssay (NCATS).
Results filed as inconclusive are left out. Calls of active or inactive are those of the source. Unless noted, calls follow the shape of the dose curve; as a rule, active = well fitted curve in the direction sought with a large enough effect; inconclusive = small, poorly fitted or top-dose-only effect, or another doubt; inactive = no such curve, though single readings can be large; an effect the other way counts as inactive or inconclusive.

Experiments:
[1] = qHTS Assay for Identification of Small Molecule Inducers of Hypoxia Response (AID 2120; active = well fitted curve in the direction sought with a large enough effect in the signal ratio, with a control signal flat, not every such curve was filed as active; the % refers to the signal ratio)
Procedure, shortened: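 Cell-based qHTS for reporter induction: hypoxia response element controlled beta-lactamase in ME-180 cells. Compounds incubated 17 h at 37 degrees C; activity from blue/green (460/530 nm) ratio, inducers ranked by AC50.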

[2] = target: DNA repair nuclease/redox regulator APEX1 (Homo sapiens) (UniProt P27695); experiment: qHTS Validation Assay for Inhibitors of the Human Apurinic/apyrimidinic Endonuclease 1 (APE1) (AID 1705;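 also: TAMRA fluorescence gain over two minutes as APE1 cuts a quenched THF abasic duplex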)
Procedure, shortened: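 Read-out: TAMRA fluorescence (525 nm ex, 598 nm em) from cleavage of a quenched THF abasic-site duplex, 50 nM final; activity taken as intensity change between third and first of three reads 60 s apart.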

[3] = target: Endonuclease 4 (Escherichia coli (strain K12)) (UniProt P0A6C1); experiment: Counterscreen for APE1 Inhibitors: qHTS Validation Assay for Inhibitors of Endonuclease IV (AID 1708)
Procedure, shortened: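 Enzyme (2 nM) + compound, 15 min RT; add 50 nM TAMRA/BHQ-2 THF-site dsDNA; kinetic read ex525/em598, 3 reads/60 s; activity = read 3 − read 1. Buffer Tris pH 7.5, 50 mM NaCl, 2 mM MgCl2, DTT, Tween-20.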

[4] = qHTS Assay for Modulators of Human Peripheral Myelin Protein 22 (PMP22) Expression/Activity (AID 1967; active = well fitted curve in the direction sought with a large enough effect in the signal ratio; the % refers to the signal ratio)
Procedure, shortened: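 Mouse MSC80 Schwann line, Pmp22 promoter–CBG68 reporter, EF-alpha–CBR internal control. 24h compound exposure, 37 °C/5% CO2, DMEM + 10% FBS. Readout: corrected green/red luminescence ratio, normalized to untreated cells; concentration-response curves fitted and classified.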

[5] = target: Ferritin light chain (Equus caballus) (UniProt P02791); experiment: qHTS Validation Assay for Identification of Novel General Anesthetics (AID 2323)
Procedure, shortened: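 10 uM horse-spleen apoferritin + 1-AMA (50% saturated, PBS); cpd pin-transferred, 10 min RT. Ex 380/Em 535 nm endpoint. Activity normalized between free 1-AMA and 1-AMA/apoferritin; 4-parameter Hill fit of concentration-response.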

[6] = target: ATP-dependent DNA helicase Q1 (Homo sapiens) (UniProt P46063); experiment: qHTS Validation Assay for Inhibitors of RecQ-Like Dna Helicase 1 (RECQ1) (AID 2353)
Procedure, shortened: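 RECQ1T1 50 nM; forked duplex (20 bp + 30-nt ss tails) 200 nM, ATP 2 mM final; pH 8.0, 2 mM MgCl2, 2.5 ug/ml poly(dI-dC); 15 min compound preincubation; discontinuous kinetic read over 2 h at RT.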

[7] = Cytometric Cell-Based qHTS for Inhibitors of the mTORC1 Signaling Pathway in MEF (Tsc2-/-, p53-/-) Cells (AID 2660);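 also: Tsc2 and p53 null MEFs carrying empty vector with compound for 24 h; percent of cells above a phospho-rpS6 to PI ratio cutoff in each well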
Procedure, shortened: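 Cells are plated, treated with compound for 24 hrs at 37 degree Celsius, then fixed, blocked and immunostained for phospho-rpS6 Ser235/236. Propidium iodide counterstain follows. Per-well % positive cells is derived from the PI-normalized phospho-S6 signal.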

[8] = High Content Imaging Cell-Based qHTS for Inhibitors of the mTORC1 Signaling Pathway in MEF (Tsc2-/-, p53-/-) Cells (AID 2666); conditions: at 38.3 µM (top of the series);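 also: percent of cells scored positive for phospho-rpS6 Ser235/236 immunostaining by imaging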
Procedure, shortened: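 Inhibition of rpS6 phosphorylation is measured by immunofluorescence imaging in empty-vector Tsc2-/-, p53-/- mouse embryonic fibroblasts after 24 hrs compound exposure at 37 degree Celsius. Results are reported as % positive cells per well.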

[9] = High Content Imaging Cell-Based qHTS for Inhibitors of the mTORC1 Signaling Pathway in MEF Cells (AID 2667);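 also: Tsc2-/- p53-/- MEFs stably re-expressing wild-type Tsc2 exposed 24 h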
Procedure, shortened: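 Fixed-cell imaging of phospho-S6 (Ser235/236, Alexa-488) after 24 hrs of compound treatment at 37 degree Celsius. Signal was normalized to Hoechst, and thresholds from the highest and lowest wells split cells into % active versus % non-active.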

[10] = Cytometry Cell-Based qHTS for Inhibitors of the mTORC1 Signaling Pathway in MEF cells (AID 2668);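 also: Tsc2-/- p53-/- mouse embryonic fibroblasts stably re-expressing wild-type Tsc2; percent cells positive for phospho-rpS6 Ser235/236 relative to propidium iodide stain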
Procedure, shortened: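 Read-out: phospho-rpS6 Ser235/236 immunofluorescence normalized to propidium iodide intensity, scored as % active cells against a rapamycin (7.5 nM) threshold. Cells: Tsc2-/-, p53-/- MEFs stably expressing WT Tsc2, compound-treated 24 hrs at 37 degree Celsius.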

[11] = Validation screen for small molecules that induce DNA re-replication in MCF 10A normal breast cells (AID 463097); also: nearly all actives have a fitted effect of over 60% in size
Procedure, shortened: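 250 MCF 10A cells/well; compound pin-transferred; 48 hr, 37 C, 5% CO2; Hoechst 40 min; imaged 405/500-530 nm. Hits = more high-intensity nuclei.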

[12] = target: Ubiquitin carboxyl-terminal hydrolase 2 (Homo sapiens) (UniProt O75604); experiment: qHTS Validation Assay for Inhibitors of Ubiquitin-specific Protease USP2a Using CHOP2 as the Reporter (AID 463106)
Procedure, shortened: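 Inhibition is expressed relative to NEM as the full-inhibition control, with concentration-response curves classed by fit quality, magnitude and activity. Enzyme (USP2 core, 10nM) meets 25nM Ub-CHOP2 after compound preincubation; readings are taken at 60min.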

[13] = target: DNA polymerase III PolC-type (Bacillus subtilis (strain 168)) (UniProt P13267); experiment: qHTS Validation Assay for the Inhibitors of DNA Replication in Gram-Positive Bacteria (AID 485295);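 also: reconstituted holoenzyme with PolC plus beta clamp SSB and primase; PicoGreen fluorescence of double-stranded DNA made on primed circular M13 template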
Procedure, shortened: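 PicoGreen fluorescence (ex 480–485/em 535–540 nm) reports dsDNA synthesized on ssM13Gori template with dNTPs/NTPs. Enzyme: holoenzyme rebuilt from purified PolC, beta subunit, SSB and primase. Compound preincubated before substrate addition; RT throughout.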

[14] = target: Tumor susceptibility gene 101 protein (Homo sapiens) (UniProt Q99816); experiment: qHTS Validation Assay for Iinhibitors of HIV-1 Budding by Blocking the Interaction of PTAP/TSG101 (AID 485342; calls by dose curve)
Procedure, shortened: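 FP read-out: FITC-PTAP peptide, 50 nM final, binding Tsg101 binding domain, 10 uM final; 20 min r.t.; 10 mM HEPES pH 7.5, 0.15 M NaCl, 0.01% Tween 20, 3 mM EDTA, 0.1 mM TCEP.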

[15] = target: Beta-2 adrenergic receptor (Homo sapiens) (UniProt P07550); experiment: qHTS validation assay of beta-arrestin-biased ligands of beta2-adrenergic receptor (AID 485366)
Procedure, shortened: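 Compound series up to 46 microM applied to beta2-AR/beta-arrestin Tango cells, 18 hr, 37 degrees C, 5% CO2. Read-out: tTA-driven luciferase luminescence, converted to %Activity; concentration-response curves assigned curve classes.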

[16] = target: ATP-dependent 6-phosphofructokinase (Trypanosoma brucei brucei) (UniProt O15648); experiment: qHTS Validation Assay to Find Inhibitors of T. brucei phosphofructokinase (AID 485368); conditions: outcome: dose series up to 57.5 µM
Procedure, shortened: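 qHTS format, up to 57 uM. PFK 1.25 nM; F6P 0.5 mM; ATP 0.1 mM; 5 mM MgCl2, 0.01% Tween20, 0.1% BSA; 0.1 M TEA pH 8.0; 45 min RT; ADP-Glo readout; no-enzyme control = full inhibition.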

[17] = target: Thioredoxin reductase 1, cytoplasmic (Rattus norvegicus) (UniProt O89049); experiment: qHTS Assay for Substrates of Mammalian Selenoprotein Thioredoxin Reductase 1 (TrxR1) (AID 488772);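 also: a drop in NADPH fluorescence below the no-compound background marks a TrxR1 substrate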
Procedure, shortened: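 In this dual-purpose format, potential substrates are identified from the first fluorescence read after selenite addition, not from the 8-minute delta. Rat enzyme is preincubated with NADPH and then with compound at ~22 deg C.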

[18] = target: Thioredoxin reductase 1, cytoplasmic (Rattus norvegicus) (UniProt O89049); experiment: qHTS Assay for Inhibitors of Mammalian Selenoprotein Thioredoxin Reductase 1 (TrxR1) (AID 488773);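 also: drop in NADPH fluorescence over an 8 min run after selenite addition; nearly all actives have a fitted effect of over 40% in size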
Procedure, shortened: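 Inhibition is scored from the loss of NADPH fluorescence between first and last reads of an 8-min kinetic run. Selenite (400 uM) was the substrate, added after 15 min compound preincubation at room temperature.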

[19] = target: Flap endonuclease 1 (Homo sapiens) (UniProt P39748); experiment: qHTS Validation Assay for the Inhibitors of Human Flap endonuclease 1 (FEN1) (AID 488816)
Procedure, shortened: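 Steps: add FEN1 (10 nM reagent) or buffer only; pin compounds; hold 15 min at room temperature; start with substrate, 50 nM final; read at 0 and 15 min; correct, normalize and fit a four-parameter Hill curve.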

[20] = target: RecQ-like DNA helicase BLM (Homo sapiens) (UniProt P54132); experiment: qHTS Validation Assay for Inhibitors of Bloom's syndrome helicase (BLM) (AID 2364)
Procedure, shortened: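 BLM 50 nM in 25 mM Tris-HCl pH 8.0, 5 mM NaCl, 2 mM MgCl2, 1 mM DTT, 0.01% Tween-20, 2.5 ug/ml poly(dI-dC); 15 min cpd preinc, RT. Start: 200 nM forked DNA + 2 mM ATP (final). TAMRA read, 2 reads 2 h apart.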

Measured: outcome

Sequence of Thioredoxin reductase 1, cytoplasmic (Rattus norvegicus) (O89049 whole entry, looked up): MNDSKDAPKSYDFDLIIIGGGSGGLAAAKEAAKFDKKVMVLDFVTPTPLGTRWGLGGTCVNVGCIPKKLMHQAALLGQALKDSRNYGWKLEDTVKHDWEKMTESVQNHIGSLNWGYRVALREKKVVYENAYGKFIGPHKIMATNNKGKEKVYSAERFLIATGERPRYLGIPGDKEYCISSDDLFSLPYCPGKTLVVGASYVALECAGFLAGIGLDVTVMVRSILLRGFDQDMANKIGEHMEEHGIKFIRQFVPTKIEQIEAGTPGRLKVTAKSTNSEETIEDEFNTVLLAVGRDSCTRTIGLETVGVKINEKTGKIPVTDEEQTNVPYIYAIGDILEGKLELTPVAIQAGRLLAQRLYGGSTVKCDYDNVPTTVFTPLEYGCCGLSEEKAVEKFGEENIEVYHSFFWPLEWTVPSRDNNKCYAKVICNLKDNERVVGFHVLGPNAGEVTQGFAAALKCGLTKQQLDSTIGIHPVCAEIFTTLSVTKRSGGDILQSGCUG
Sequence of Ubiquitin carboxyl-terminal hydrolase 2 (Homo sapiens) (O75604 whole entry, looked up): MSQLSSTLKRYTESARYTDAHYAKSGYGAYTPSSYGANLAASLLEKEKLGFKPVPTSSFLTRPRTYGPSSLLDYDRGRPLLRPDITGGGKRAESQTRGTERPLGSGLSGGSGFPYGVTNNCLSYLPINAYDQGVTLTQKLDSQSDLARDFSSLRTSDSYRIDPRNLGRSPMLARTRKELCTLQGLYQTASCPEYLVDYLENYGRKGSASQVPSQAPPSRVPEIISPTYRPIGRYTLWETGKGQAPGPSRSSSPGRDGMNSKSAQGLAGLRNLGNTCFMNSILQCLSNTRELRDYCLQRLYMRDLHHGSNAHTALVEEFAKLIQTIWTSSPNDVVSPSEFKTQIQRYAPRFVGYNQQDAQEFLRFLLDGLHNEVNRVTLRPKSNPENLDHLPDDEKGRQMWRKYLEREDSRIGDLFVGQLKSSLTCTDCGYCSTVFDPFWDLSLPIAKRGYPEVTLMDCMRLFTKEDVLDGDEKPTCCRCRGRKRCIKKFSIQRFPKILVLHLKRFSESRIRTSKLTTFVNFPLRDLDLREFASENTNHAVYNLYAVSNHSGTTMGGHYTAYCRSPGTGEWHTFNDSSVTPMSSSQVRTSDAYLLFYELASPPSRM
Sequence of ATP-dependent 6-phosphofructokinase (Trypanosoma brucei brucei) (O15648 whole entry, looked up): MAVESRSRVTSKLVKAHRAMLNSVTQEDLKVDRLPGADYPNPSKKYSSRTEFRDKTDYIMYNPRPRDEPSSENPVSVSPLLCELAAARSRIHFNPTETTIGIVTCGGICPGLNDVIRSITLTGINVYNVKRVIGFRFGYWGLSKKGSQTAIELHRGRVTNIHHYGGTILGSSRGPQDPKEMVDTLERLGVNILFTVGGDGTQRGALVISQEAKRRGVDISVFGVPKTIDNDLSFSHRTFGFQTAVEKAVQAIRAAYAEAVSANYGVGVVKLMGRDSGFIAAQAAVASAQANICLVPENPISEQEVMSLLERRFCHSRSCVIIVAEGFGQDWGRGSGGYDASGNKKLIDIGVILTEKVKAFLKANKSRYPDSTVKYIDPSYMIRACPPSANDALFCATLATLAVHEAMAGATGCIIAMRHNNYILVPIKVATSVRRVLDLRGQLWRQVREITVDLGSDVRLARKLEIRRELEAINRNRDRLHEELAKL
Sequence of DNA repair nuclease/redox regulator APEX1 (Homo sapiens) (P27695 whole entry, looked up): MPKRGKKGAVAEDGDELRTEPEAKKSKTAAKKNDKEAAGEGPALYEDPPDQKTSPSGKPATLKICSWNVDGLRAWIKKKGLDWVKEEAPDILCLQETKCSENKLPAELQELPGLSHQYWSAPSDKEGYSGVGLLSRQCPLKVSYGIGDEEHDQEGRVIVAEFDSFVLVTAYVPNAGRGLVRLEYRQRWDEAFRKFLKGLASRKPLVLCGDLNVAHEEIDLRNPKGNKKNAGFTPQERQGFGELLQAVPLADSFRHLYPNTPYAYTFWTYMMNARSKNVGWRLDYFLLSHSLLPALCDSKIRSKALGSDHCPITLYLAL
Sequence of Beta-2 adrenergic receptor (Homo sapiens) (P07550 whole entry, looked up): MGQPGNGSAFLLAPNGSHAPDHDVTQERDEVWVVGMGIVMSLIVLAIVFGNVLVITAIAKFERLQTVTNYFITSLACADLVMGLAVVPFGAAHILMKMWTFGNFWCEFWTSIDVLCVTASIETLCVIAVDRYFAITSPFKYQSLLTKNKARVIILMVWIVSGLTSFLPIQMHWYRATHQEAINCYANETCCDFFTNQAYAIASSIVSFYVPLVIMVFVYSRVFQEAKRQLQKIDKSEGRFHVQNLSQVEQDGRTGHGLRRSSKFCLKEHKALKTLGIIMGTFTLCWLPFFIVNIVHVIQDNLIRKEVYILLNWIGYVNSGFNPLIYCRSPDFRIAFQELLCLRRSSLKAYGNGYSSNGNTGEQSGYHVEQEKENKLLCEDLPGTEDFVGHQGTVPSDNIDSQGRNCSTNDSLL
Sequence of Flap endonuclease 1 (Homo sapiens) (P39748 whole entry, looked up): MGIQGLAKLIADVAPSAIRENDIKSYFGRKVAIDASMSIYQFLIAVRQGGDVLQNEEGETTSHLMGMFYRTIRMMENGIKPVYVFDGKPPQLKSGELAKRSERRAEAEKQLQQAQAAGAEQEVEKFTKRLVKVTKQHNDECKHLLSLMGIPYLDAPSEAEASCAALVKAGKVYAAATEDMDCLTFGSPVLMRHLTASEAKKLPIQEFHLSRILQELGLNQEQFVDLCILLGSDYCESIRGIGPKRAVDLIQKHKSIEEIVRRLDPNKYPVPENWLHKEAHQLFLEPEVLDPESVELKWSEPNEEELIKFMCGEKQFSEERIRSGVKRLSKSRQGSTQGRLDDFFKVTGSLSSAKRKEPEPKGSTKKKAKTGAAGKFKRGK
Sequence of ATP-dependent DNA helicase Q1 (Homo sapiens) (P46063 whole entry, looked up): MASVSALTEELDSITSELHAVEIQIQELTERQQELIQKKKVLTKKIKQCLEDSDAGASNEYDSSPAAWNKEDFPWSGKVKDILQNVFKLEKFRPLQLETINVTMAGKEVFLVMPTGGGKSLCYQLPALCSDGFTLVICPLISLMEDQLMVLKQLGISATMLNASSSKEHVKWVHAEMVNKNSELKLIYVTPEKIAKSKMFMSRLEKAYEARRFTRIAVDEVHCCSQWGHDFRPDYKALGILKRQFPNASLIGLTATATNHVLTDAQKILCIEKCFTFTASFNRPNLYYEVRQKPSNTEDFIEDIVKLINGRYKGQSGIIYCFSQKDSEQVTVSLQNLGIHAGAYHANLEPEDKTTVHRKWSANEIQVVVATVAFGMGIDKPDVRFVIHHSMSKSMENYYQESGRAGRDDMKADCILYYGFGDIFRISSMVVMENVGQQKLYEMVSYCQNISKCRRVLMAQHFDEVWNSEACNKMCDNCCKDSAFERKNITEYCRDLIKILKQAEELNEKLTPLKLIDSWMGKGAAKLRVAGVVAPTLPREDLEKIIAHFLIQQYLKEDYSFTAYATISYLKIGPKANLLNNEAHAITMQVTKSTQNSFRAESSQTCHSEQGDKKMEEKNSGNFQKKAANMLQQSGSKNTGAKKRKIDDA
Sequence of Tumor susceptibility gene 101 protein (Homo sapiens) (Q99816 whole entry, looked up, the tested form may be a part): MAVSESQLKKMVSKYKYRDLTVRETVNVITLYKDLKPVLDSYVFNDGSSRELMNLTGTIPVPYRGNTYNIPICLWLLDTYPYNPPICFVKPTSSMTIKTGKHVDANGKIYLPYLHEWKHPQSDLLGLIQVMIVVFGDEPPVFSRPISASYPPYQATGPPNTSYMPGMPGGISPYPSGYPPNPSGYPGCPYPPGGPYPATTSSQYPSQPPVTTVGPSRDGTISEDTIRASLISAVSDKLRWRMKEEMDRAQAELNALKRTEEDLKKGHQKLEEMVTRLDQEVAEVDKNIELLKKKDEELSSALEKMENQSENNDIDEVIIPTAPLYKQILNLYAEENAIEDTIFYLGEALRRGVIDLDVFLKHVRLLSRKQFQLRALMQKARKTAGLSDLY
Sequence of Ferritin light chain (Equus caballus) (P02791 2-175 limits assumed): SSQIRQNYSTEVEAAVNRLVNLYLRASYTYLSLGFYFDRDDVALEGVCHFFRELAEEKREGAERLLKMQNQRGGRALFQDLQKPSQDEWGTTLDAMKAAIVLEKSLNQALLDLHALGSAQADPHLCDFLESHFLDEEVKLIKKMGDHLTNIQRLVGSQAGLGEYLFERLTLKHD

COC(C)=O
inactive: [1]

O=C(O)CC(O)(CC(=O)O)C(=O)O
inactive: [1]

CCCCCCCCCC(=O)O
inactive: [1]

NCCCC(=O)O
not listed: [1] | [20]
inactive: all other assays above

C=Cc1ccccc1
inactive: [1]

CN(C)Cc1ccccc1
inactive: [1]

CN[C@H]1CC[C@@H](c2ccc(Cl)c(Cl)c2)c2ccccc21
not listed: [1] | [4] | [5] | [7] | [8] | [9] | [10] | [11]
inactive: all other assays above
